Assay results reported in PubChem BioAssay (Tox21).
Inconclusive results are not listed. Active and inactive are the calls of the source. Unless noted, calls come from the whole dose curve; as a rule, active = well fitted curve in the direction sought with a large enough effect in the repeat runs; inconclusive = weak or mixed curves; inactive = no such curve, though single readings can be large; an effect the other way counts as inactive or inconclusive.

How the values were obtained:
[1] = qHTS assay to identify small molecule agonists of the sonic hedgehog signaling (Shh) pathway (AID 1259368; calls by dose curve;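 note: NIH/3T3-derived 3T3Gli1-Luc cells carrying a stable Gli1-driven firefly luciferase reporter; series mostly up to about 92 µM; nearly all actives have a fitted effect of over 15% in size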)
In short: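 3T3Gli1-Luc (NIH/3T3 clone, stable Gli1-Luc); 4 hr pre-incubation, then cpd in DMSO 24 hr, 37 C/5% CO2; luciferase reagent 30 min RT; luminescence.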

[2] = qHTS assay to identify small molecule antagonists of the sonic hedgehog signaling (Shh) pathway (AID 1259369; calls by dose curve; note: nearly all actives have a fitted effect of over 45% in size)
In short: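 3T3Gli1-Luc, conditioned-medium-stimulated, 24hr cpd, 37C/5% CO2; Gli1-driven firefly Luc luminescence after 30min RT with luciferase reagent. Cells plated 4hr before cpd.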

[3] = target: Estrogen receptor beta (Homo sapiens) (UniProt Q92731); assay: qHTS assay to identify small molecule agonists of the estrogen receptor beta (ER-beta) signaling pathway (AID 1259377; active = well fitted activation curve with a large enough effect in the signal ratio in the repeat runs, not every such curve was filed as active; the % refers to the signal ratio)
In short: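 qHTS in ER-beta-UAS-bla HEK293T cells: 6 hr settling, then 16 hr compound at 37C, then LiveBLAzer substrate 2 h at RT before fluorescence reading.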

[4] = target: Estrogen receptor beta (Homo sapiens) (UniProt Q92731); assay: qHTS assay to identify small molecule antagonists of the estrogen receptor beta (ER-beta) signaling pathway (AID 1259378; active = well fitted inhibition curve with a large enough effect in the signal ratio in the repeat runs, not every such curve was filed as active; the % refers to the signal ratio)
In short: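 ER-beta-UAS-bla HEK293T (GripTite) cells in 2% charcoal-stripped FBS medium were preincubated 6 hr at 37C, dosed with compound, then stimulated with 1 nM E2 (final) for 16 hr; beta-lactamase reporter read by B/G FRET fluorescence after 2 hr substrate loading.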

[5] = qHTS assay to identify small molecule agonists of the androgen receptor (AR) signaling pathway in the presence of an antagonist - cell viability counter screen (AID 1259379);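 note: MDA-kb2 human breast cancer cells carrying an MMTV luciferase reporter; series mostly up to about 92 µM; nearly all actives have a fitted effect of over 25% in size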
In short: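 Cells: MDA-kb2 (MMTV-luc, AR and GR elements), 3,000/well, 5 hr settle. Added: nilutamide 3.0uM final, then compounds (15 conc.). Incubation: 16 hr, 37C, no CO2. Read-out: CellTiter-Fluor, 1 hr, fluorescence.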

[6] = qHTS assay to identify small molecule agonists of the estrogen receptor beta (ER-beta) signaling pathway - cell viability counter screen (AID 1259380); note: nearly all actives have a fitted effect of over 30% in size
In short: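 HEK293T ER-beta-UAS-bla; 2% CS-FBS; 6 hr pre-plate, 16 hr cpd at 37C/5% CO2; LiveBLAzer read first, then CellTiter-Glo 30 min RT, luminescence.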

[7] = target: Androgen receptor (Homo sapiens) (UniProt P10275); assay: qHTS assay to identify small molecule agonists of the androgen receptor (AR) signaling pathway in the presence of an antagonist (AID 1259381; calls by dose curve; note: nearly all actives have a fitted effect of over 15% in size)
In short: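 MDA-kb2 cells, 3,000/well, rested 5hr at 37C/0% CO2 → nilutamide 3.0uM final or buffer → compounds, 15 conc. → 16hr at 37C → ONE-Glo, 30min RT → luminescence.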

[8] = qHTS assay to identify small molecule antagonists of the estrogen receptor beta (ER-beta) signaling pathway - cell viability counter screen (AID 1259382); note: series mostly up to about 92 µM; nearly all actives have a fitted effect of over 55% in size
In short: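 Cells: ER-beta-UAS-bla HEK293T, 2,000/well, 2% CS-FBS, 6 hr settle. Cpd + E2 (1nM final), 16 hr, 37C/5% CO2. Bla FRET substrate 2 hr RT, then CellTiter-Glo 30 min RT, luminescence.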

[9] = target: Estrogen receptor (Homo sapiens) (UniProt P03372); assay: qHTS assay to identify small molecule agonists of the estrogen receptor alpha (ER-alpha) signaling pathway in the presence of an antagonist (AID 1259383; calls by dose curve; note: top concentration of the series differs between compounds; nearly all actives have a fitted effect of over 15% in size)
In short: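 VM7Luc4E2, endog. ER-alpha + 4×ERE-luc; charcoal-stripped FBS, phenol red-free, 5 d; 24hr plating; +10.0nM ICI-182,780 (final); cpds 15 conc, 22hr, 37C/5% CO2; ONE-Glo luminescence.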

[10] = qHTS assay to identify small molecule agonists or antagonists of the thyroid stimulating hormone receptor (TSHR) signaling pathway - wild type cell line counter screen (AID 1259384; calls by dose curve)
In short: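 Wild-type HEK293 cells were plated 18 h at 37 C/5% CO2, pin-dosed with compound plus Ro20-1724 medium, held 30 min at room temperature, then given cAMP-d2 and anti-cAMP-cryptate; fluorescence was read after 1 h. Fifteen concentrations, triplicate.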

[11] = target: Thyrotropin receptor (Homo sapiens) (UniProt P16473); assay: qHTS assay to identify small molecule antagonists of the thyroid stimulating hormone receptor (TSHR) signaling pathway (AID 1259385; calls by dose curve; note: nearly all actives have a fitted effect of over 20% in size)
In short: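 TSHR-HEK293 cells were plated and held 18 h at 37C/5% CO2, then given compound plus Ro20-1724 and stimulated with TSH at 1.5 ng/mL final. After 30 min at room temperature, cAMP was detected with cAMP-d2/anti-cAMP-cryptate (1 h) by fluorescence.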

[12] = qHTS assay to identify small molecule agonists of the estrogen receptor alpha (ER-alpha) signaling pathway in the presence of an antagonist - cell viability counter screen (AID 1259386);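 note: series mostly up to about 92 µM; cells exposed to compounds for 22 h at 37 °C before the viability read; nearly all actives have a fitted effect of over 30% in size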
In short: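 VM7Luc4E2, stripped-serum pre-culture 5 d; 24hr plating; +ICI-182,780 10.0nM final; cpds 15 conc, 22hr, 37C/5% CO2; CellTiter-Fluor added at 21hr, fluorescence 1hr later.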

[13] = target: Progesterone receptor (Homo sapiens) (UniProt P06401); assay: qHTS assay to identify small molecule agonists of the progesterone receptor (PR) signaling pathway (AID 1346784; calls by dose curve; note: nearly all actives have a fitted effect of over 30% in size)
In short: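 Fluorescence from LiveBLAzer B/G FRET substrate cleavage (2 hr, RT) reported PR activation in PR-UAS-bla HEK 293T cells treated 16 hr at 37C/5% CO2 with compounds; medium contained 2% charcoal-stripped FBS.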

[14] = qHTS assay to identify small molecule agonists of the progesterone receptor (PR) signaling pathway - cell viability counter screen (AID 1346799; calls by dose curve; note: nearly all actives have a fitted effect of over 45% in size)
In short: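 In parallel with the beta-lactamase readout, cytotoxicity toward PR-UAS-bla HEK293T cells was measured by CellTiter-Glo luminescence following 16 hr compound incubation in 2% charcoal-stripped FBS medium.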

[15] = qHTS assay to identify small molecule antagonists of the TGF-beta/Smad signaling pathway - cell viability counter screen (AID 1346824); note: nearly all actives have a fitted effect of over 50% in size
In short: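 SBE-bla HEK 293T cells were plated overnight at 37 C, then given compounds in DMSO plus TGF-beta1 (added as 0.25 ng/mL solution) for 5 hr. After the bla read, CellTiter-Glo was added to the same wells and luminescence read after 30 min at room temperature.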

[16] = qHTS assay to identify small molecule agonists of the TGF-beta/Smad signaling pathway - cell viability counter screen (AID 1346829); note: top concentration of the series differs between compounds; nearly all actives have a fitted effect of over 45% in size
In short: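 Compound-treated SBE-bla HEK 293T cells (5 hr, 37 C) were assessed for viability with CellTiter-Glo in parallel with the reporter read.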

[17] = qHTS assay to identify small molecule agonists of the TGF-beta/Smad signaling pathway (AID 1346859; active = well fitted activation curve with a large enough effect in the signal ratio in the repeat runs, not every such curve was filed as active; the % refers to the signal ratio; note: series mostly up to about 77 µM)
In short: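 After overnight seeding, SBE-bla HEK 293T cells are dosed with compounds in DMSO and kept 5 hr at 37 C, 5% CO2. LiveBLAzer-type FRET substrate is then applied for 2 hr at room temperature.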

[18] = target: Thyrotropin-releasing hormone receptor (Homo sapiens) (UniProt P34981); assay: qHTS assay to identify small molecule antagonists of the thyrotropin-releasing hormone receptor (TRHR) signaling pathway (AID 1346877; active = well fitted inhibition curve with a large enough effect in the repeat runs, not every such curve was filed as active; note: series mostly up to about 51 µM)
In short: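 Intracellular calcium fluorescence, read kinetically every second over 3 min, reports TRH-evoked signalling in HEK293 cells carrying TRHR. Test compounds were added 5 min ahead of a 1 nM TRH challenge.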

[19] = target: Progesterone receptor (Homo sapiens) (UniProt P06401); assay: qHTS assay to identify small molecule antagonists of the progesterone receptor (PR) signaling pathway (AID 1346795; active = well fitted inhibition curve with a large enough effect in the signal ratio in the repeat runs, not every such curve was filed as active; the % refers to the signal ratio)
In short: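 Fluorescence intensity measured 2 hr after adding beta-lactamase FRET substrate to PR-UAS-bla HEK293T cells that had been co-treated 16 hr with compound and 1 nM R5020 (final concentration) in 2% charcoal-stripped FBS.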

[20] = qHTS assay to identify small molecule antagonists of the progesterone receptor (PR) signaling pathway - cell viability counter screen (AID 1346798); note: series mostly up to about 92 µM; nearly all actives have a fitted effect of over 50% in size
In short: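 CellTiter-Glo luminescence; PR-UAS-bla HEK293T, 3,000 cells/well; compound + R5020, 16 hr, 37C/5% CO2; 30 min RT before read.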

Measured: Potency

Chain of Estrogen receptor beta (Homo sapiens) (Q92731 whole entry, looked up): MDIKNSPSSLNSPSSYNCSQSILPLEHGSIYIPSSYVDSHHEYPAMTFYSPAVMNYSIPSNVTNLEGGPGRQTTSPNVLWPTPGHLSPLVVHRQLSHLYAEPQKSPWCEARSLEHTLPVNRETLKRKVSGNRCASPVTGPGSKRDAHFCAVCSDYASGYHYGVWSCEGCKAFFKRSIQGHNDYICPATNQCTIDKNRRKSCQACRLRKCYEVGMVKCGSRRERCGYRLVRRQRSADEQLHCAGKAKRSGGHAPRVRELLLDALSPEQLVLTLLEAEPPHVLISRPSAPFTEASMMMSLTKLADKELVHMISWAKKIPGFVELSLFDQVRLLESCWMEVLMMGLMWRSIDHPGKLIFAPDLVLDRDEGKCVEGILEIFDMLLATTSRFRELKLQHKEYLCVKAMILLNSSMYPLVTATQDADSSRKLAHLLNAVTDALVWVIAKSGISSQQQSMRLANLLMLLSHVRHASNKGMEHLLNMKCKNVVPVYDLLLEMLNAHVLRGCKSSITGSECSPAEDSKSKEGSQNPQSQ
Chain of Estrogen receptor (Homo sapiens) (P03372 whole entry, looked up): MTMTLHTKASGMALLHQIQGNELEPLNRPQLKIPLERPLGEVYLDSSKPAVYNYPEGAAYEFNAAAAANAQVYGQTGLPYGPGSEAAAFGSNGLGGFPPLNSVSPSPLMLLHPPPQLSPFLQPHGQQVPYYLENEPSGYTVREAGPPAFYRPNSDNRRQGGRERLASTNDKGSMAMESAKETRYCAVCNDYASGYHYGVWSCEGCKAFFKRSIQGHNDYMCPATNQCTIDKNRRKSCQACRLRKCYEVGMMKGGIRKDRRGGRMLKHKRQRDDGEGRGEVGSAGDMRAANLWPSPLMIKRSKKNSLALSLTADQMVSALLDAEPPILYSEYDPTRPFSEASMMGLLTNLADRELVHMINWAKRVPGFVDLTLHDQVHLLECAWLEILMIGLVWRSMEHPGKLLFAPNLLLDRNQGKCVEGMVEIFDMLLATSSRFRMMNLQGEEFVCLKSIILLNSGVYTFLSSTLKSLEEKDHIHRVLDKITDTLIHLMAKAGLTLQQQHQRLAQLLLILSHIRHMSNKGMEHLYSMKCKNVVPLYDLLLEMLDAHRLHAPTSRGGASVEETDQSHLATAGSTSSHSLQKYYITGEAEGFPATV
Chain of Progesterone receptor (Homo sapiens) (P06401 whole entry, looked up): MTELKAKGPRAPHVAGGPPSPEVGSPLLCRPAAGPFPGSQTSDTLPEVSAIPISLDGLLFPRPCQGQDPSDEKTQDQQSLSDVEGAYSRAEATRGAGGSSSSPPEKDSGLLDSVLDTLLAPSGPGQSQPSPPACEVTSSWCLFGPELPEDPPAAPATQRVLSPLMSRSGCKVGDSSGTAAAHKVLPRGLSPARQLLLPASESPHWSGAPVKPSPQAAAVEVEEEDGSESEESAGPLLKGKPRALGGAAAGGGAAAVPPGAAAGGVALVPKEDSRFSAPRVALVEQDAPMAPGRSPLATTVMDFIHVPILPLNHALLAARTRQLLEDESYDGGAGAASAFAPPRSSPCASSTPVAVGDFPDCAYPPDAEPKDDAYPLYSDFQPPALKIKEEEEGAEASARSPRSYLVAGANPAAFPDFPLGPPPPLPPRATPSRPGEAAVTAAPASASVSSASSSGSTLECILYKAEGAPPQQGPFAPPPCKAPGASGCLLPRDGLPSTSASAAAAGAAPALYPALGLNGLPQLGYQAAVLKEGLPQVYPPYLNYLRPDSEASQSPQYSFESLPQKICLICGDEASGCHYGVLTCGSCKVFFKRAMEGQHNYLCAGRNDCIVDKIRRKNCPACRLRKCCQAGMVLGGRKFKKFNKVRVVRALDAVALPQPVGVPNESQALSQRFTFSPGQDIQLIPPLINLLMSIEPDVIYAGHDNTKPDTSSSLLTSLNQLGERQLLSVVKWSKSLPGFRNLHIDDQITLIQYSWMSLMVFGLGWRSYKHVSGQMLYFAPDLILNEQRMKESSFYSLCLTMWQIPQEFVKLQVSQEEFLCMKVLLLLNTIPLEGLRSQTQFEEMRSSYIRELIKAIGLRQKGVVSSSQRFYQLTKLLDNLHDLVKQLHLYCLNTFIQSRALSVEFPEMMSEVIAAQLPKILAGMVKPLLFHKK
Chain of Thyrotropin-releasing hormone receptor (Homo sapiens) (P34981 whole entry, looked up): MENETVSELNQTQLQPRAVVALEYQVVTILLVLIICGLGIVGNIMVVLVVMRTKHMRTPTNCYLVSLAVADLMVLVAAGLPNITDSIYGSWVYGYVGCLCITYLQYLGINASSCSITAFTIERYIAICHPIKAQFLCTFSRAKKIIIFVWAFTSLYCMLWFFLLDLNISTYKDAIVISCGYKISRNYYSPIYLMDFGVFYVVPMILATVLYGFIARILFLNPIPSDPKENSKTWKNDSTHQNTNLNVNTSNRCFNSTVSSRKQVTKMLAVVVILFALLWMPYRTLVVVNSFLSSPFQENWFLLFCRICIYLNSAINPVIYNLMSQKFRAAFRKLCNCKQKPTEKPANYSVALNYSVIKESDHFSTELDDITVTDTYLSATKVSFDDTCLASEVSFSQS
Chain of Thyrotropin receptor (Homo sapiens) (P16473 whole entry, looked up): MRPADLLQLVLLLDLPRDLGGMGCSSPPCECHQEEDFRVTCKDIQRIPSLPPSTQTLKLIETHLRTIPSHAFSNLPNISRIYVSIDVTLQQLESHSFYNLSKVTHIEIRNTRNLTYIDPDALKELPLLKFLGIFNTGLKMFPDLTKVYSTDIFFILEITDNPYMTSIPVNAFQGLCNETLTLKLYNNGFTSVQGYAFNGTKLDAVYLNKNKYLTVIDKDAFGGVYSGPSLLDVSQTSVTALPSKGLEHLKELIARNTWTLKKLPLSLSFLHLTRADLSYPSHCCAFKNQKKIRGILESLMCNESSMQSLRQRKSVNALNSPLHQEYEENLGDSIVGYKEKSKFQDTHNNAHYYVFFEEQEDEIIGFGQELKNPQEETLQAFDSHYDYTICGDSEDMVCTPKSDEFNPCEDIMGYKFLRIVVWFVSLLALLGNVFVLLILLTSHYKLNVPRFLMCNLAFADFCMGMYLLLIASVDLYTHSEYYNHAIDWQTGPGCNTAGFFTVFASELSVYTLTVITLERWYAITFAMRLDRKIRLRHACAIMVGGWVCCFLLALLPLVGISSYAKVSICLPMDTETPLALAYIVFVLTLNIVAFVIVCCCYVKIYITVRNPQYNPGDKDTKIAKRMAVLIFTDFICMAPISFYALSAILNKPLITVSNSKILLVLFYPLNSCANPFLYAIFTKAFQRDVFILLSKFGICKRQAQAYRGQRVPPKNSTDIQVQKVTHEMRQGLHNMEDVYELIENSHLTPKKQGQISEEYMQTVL
Chain of Androgen receptor (Homo sapiens) (P10275 whole entry, looked up): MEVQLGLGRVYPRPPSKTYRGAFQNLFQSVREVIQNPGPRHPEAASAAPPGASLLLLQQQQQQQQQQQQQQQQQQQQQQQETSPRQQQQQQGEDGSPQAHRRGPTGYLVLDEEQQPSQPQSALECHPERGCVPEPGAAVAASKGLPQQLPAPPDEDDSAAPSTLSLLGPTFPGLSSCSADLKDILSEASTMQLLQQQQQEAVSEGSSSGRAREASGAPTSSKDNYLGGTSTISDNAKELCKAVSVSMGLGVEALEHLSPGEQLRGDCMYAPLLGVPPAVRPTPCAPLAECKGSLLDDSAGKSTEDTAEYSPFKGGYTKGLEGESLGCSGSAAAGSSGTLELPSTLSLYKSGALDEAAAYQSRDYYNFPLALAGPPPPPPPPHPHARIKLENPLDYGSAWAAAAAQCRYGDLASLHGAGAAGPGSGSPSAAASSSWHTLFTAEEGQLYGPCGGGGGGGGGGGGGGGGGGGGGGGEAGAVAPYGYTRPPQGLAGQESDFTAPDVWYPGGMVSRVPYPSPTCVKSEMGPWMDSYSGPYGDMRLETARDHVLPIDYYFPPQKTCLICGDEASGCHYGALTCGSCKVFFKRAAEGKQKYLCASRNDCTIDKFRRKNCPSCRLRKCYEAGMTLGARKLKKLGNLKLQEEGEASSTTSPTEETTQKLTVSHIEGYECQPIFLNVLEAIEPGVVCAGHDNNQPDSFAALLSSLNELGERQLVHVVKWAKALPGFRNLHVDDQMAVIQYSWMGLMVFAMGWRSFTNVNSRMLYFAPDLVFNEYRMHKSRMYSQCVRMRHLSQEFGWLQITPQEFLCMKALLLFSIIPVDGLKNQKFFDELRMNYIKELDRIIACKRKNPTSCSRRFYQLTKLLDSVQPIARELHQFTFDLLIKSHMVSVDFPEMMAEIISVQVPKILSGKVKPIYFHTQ

OCCN(CCO)CCN(CCO)CCO
inactive: [1] | [2] | [3] | [4] | [5] | [6] | [7] | [8] | [9] | [10] | [11] | [12] | [13] | [14] | [15] | [16] | [17] | [18]

CC(=O)OC1C2(C)CCC(C2)C1(C)C (stereo not drawn)
inactive: [1] | [2] | [3] | [4] | [5] | [6] | [8] | [9] | [10] | [11] | [12] | [19] | [20] | [14] | [15] | [17] | [18]

O=C(O)c1cccc(Cl)c1Cl
inactive: [1] | [2] | [3] | [4] | [5] | [6] | [8] | [9] | [10] | [11] | [12] | [20] | [14] | [15] | [16] | [17]

Cn1cnc2c(F)c(Nc3ccc(Br)cc3Cl)c(C(=O)NOCCO)cc21
inactive: [1] | [2] | [3] | [4] | [5] | [6] | [7] | [8] | [12] | [13] | [19] | [20] | [15] | [16] | [17]

CC(CNC1CCCCC1)OC(=O)c1ccccc1 (stereo not drawn)
inactive: [1] | [2] | [3] | [4] | [5] | [6] | [8] | [9] | [10] | [11] | [12] | [13] | [19] | [20] | [14] | [15] | [16] | [17] | [18]

CC(C)C(=O)OCC(C)(C)C(O)C(C)C (stereo not drawn)
inactive: [1] | [2] | [3] | [4] | [5] | [6] | [8] | [9] | [10] | [11] | [12] | [13] | [14] | [15] | [16] | [17] | [18]

COc1ccccc1N1CCN(CCCNc2cc(=O)n(C)c(=O)n2C)CC1
inactive: [1] | [2] | [3] | [4] | [5] | [6] | [8] | [9] | [10] | [11] | [12] | [19] | [20] | [14] | [15] | [16] | [17]

Cc1onc(-c2ccccc2)c1C(=O)Cl
inactive: [1] | [2] | [3] | [4] | [5] | [6] | [8] | [10] | [11] | [12] | [13] | [19] | [20] | [14] | [15] | [16] | [17] | [18]

Cc1cn([C@@H]2O[C@H](CO)[C@@H](O)[C@@H]2F)c(=O)[nH]c1=O
inactive: [1] | [2] | [3] | [4] | [5] | [6] | [8] | [10] | [11] | [12] | [13] | [19] | [20] | [14] | [15] | [16] | [17]

CCC1(C)NC(=O)NC1=O (stereo not drawn)
inactive: [1] | [2] | [3] | [4] | [5] | [6] | [8] | [10] | [11] | [12] | [13] | [19] | [20] | [14] | [15] | [17]

CCCCNCCCC
inactive: [1] | [2] | [3] | [4] | [5] | [6] | [8] | [10] | [11] | [12] | [19] | [20] | [14] | [15] | [16] | [17] | [18]

C=CC(C)(O)CC/C=C(\C)CCC=C(C)C (stereo not drawn)
inactive: [1] | [2] | [3] | [4] | [5] | [6] | [8] | [12] | [13] | [20] | [14] | [15] | [17]

O=C1C=CC(=O)O1
inactive: [1] | [2] | [3] | [4] | [5] | [6] | [8] | [9] | [10] | [11] | [12] | [20] | [14] | [15] | [16] | [17] | [18]

CCOC(=O)NCCC[Si](OCC)(OCC)OCC
inactive: [1] | [2] | [3] | [4] | [5] | [6] | [9] | [10] | [11] | [12] | [13] | [19] | [14] | [15] | [16] | [17]

FC(F)(F)c1ccccc1
inactive: [1] | [2] | [3] | [4] | [5] | [6] | [9] | [10] | [11] | [12] | [13] | [19] | [20] | [14] | [15] | [16] | [17] | [18]

CC(C)CC(=O)OCc1ccccc1
inactive: [1] | [2] | [3] | [4] | [5] | [6] | [8] | [9] | [13] | [20] | [14] | [15] | [16] | [17] | [18]

C=O
inactive: [1] | [2] | [3] | [4] | [5] | [6] | [8] | [10] | [11] | [12] | [13] | [19] | [20] | [14] | [15] | [16] | [17]
